High-throughput results deposited in PubChem BioAssay by several laboratories.
SKKanGAS inh: inhibitors of SKKanGAS S. pyogenes growth in kanamycin (SK-promoter or general growth effect); BacTiter-Glo, 6 h; inhibition, % at 7.5 µM; hit rate 1.3% among 300,000; AID 1662;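 active means mean replicate score, as percent of positive control median, at least 50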;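 further: strain carries kanamycin resistance gene driven by streptokinase promoter and grows in 40 µg/ml kanamycin; loss of luminescence reflects streptokinase promoter inhibition or plain growth inhibition; 0% = median of DMSO wells and 100% = positive control at its reference dose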
PfHsp90 yeast 2: growth inhibition of yeast expressing Plasmodium Hsp90 | inhibition, % at 9.4 µM | hit rate 0.32% among 310,000 | S. cerevisiae expressing PfHsp90, BacTiter-Glo ATP, 48 h; yeast lacking PDR1 and PDR3 efflux regulators;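 active means every replicate shows inhibition above about 80%, whatever the replicate mean, limit read from the data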;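 further: 0% = DMSO neutral controls and 100% = 20 µM radicicol positive controls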
tim23-1 inh: growth inhibitors of tim23-1 mutant yeast | S. cerevisiae tim23-1 growth, BacTiter-Glo luminescence, 24 h | inhibition, % at 20 µM | AID 463212 | hit rate 1.3% among 330,000;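 active means growth inhibition of the mutant yeast at or above 50%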;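 further: temperature-sensitive mutant grown at 25 °C; plate controls were DMSO-treated mutant yeast for no effect and medium wells lacking yeast for full effect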
Calb FLC: C. albicans growth modulation with fluconazole; C. albicans CaCi-2 (fluconazole-resistant clinical isolate) + fluconazole, Alamar Blue growth, 48 h; growth inhibition, % (no concentration beside the values); hit rate 0.57% among 300,000;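 active means growth inhibition above about 58% in most replicates, limit read from the data, passing the limit was not always enough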;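 further: all wells also contain fluconazole at 8 µg/ml as a sub-toxic cotreatment; 0% = median of DMSO wells and 100% = median of geldanamycin control wells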
tim10-1 inh: inhibits growth of tim10-1 mutant yeast; inhibition, % at 20 µM; S. cerevisiae tim10-1 ts strain growth, BacTiter-Glo, 24 h; AID 463190; hit rate 2.2% among 330,000;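 active means inhibition of at least 40%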;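 further: mutant grown at 25 °C; 0% = DMSO wells with yeast and 100% = wells holding no yeast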
TIM10 inh: growth inhibitors of TIM10 yeast strain | inhibition, % at 10 µM | hit rate 1.4% among 330,000 | S. cerevisiae TIM10 strain growth, BacTiter-Glo luminescence, 24 h;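 active means inhibition of 40% or more at the single tested concentration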;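 further: wild-type TIM10 isogenic control strain grown at permissive 25 °C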
The depositor's hits bear a star; ? = inconclusive; / = not tested or not shown. Compounds with a hit are over-represented: about 4.7% of the library has one in this group of screens.

SMILES	SKKanGAS inh	PfHsp90 yeast 2	tim23-1 inh	Calb FLC	tim10-1 inh	TIM10 inh
Oc1ccc(O)c2c1C1c3ccccc3C2c2ccccc21	18.0	/	31.2	78.2*	36.4	9.9
CC(NC(=O)Nc1nnc(C(F)(F)F)s1)N1C(=O)C2C3C=CC(C3)C2C1=O (stereo unspecified)	-6.4	31.6	16.1	-1.4	-2.9	-4.5
CC(C)(C)c1ccccc1OCCCCCn1ccnc1	63.2*	32.0	22.2	39.9	17.7	13.0
CCCCCCC(=O)N(O)C1CC(=O)N(c2ccc(Cl)cc2)C1=O (stereo unspecified)	3.7	110.3*	36.5	-2.1	23.6	12.1
Cc1ccc(C)c(OC(=O)c2cncc(Br)c2)c1	-4.6	2.6	23.5	97.8*	8.0	5.4
CC(C)CC(=O)N1CCN(c2ccc(NC(=O)c3ccco3)cc2)CC1	0.1	30.5	24.9	4.2	13.9	11.5
CNc1nc(-c2ccccc2)nnc1C(F)(F)F	5.8	7.1	9.3	7.6	-2.6	2.2
Cn1nc(C(=O)NC2CCCCC2)c2c1-c1ccccc1SC2	9.9	18.1	3.9	-4.2	7.2	-1.8
Cc1ccc(C(=O)CC(=O)c2ccccc2)cc1	52.7*	13.3	27.1	-2.5	11.8	9.2
CCN(CC)c1ccc2nc3ccccc3[n+](CC)c2c1	33.0	29.2	21.0	90.0*	29.2	27.5
c1ccc(CSc2nc3ccccc3[nH]2)cc1	-3.7	-12.4	11.6	-2.9	-12.1	17.6
O=C(NC(=S)Nc1ccccc1)c1cccs1	0.7	-10.6	37.6	2.1	18.9	0.7
CCC(=O)NC(/C=C/c1ccccc1)c1cc([N+](=O)[O-])c2cccnc2c1O (stereo unspecified)	41.3	/	-4.3	3.0	14.7	27.8
CCOC(=O)CNC(=O)CSc1nc2sc(C)c(C)c2c(=O)n1C	6.4	0.2	11.0	-6.4	12.4	10.6
CCOC(=O)C1=NN(C(=O)c2ccco2)C2(CC2)C1	-5.0	-29.5	12.2	2.4	10.6	10.7
Cc1ccc(N2C(=O)C3CC(c4ccccc4)=C4C5C=CC(C6C(=O)N(c7ccc(C)cc7)C(=O)C56)C4C3C2=O)cc1 (stereo unspecified)	65.4*	-30.0	-3.8	0.4	7.0	11.1
CC(=O)Nc1ccc(C#Cc2ccc(NC(C)=O)cc2)cc1	84.5*	5.9	5.5	-16.2	-8.7	7.3
CC(=O)c1cccc(OC(=O)c2ccc3c(=O)n4c(nc3c2)CCC4)c1	53.6*	-87.6	14.8	4.2	23.6	-4.0
O=C(O)c1ccc2c3c(ncnc13)-c1ccccc1C2=O	59.0*	/	19.9	-16.3	-3.8	21.5
O=C(Nc1nonc1NC(=O)c1cccs1)c1cccs1	-5.5	-34.9	-8.5	85.0*	9.3	8.6
CCc1nc(N)nc(N)c1-c1ccc(Cl)cc1	69.9*	-5.2	-1.8	-5.9	11.6	4.4
CCCCNc1nc(N)nc(-c2cc(Cl)ccc2O)n1	0.8	103.8*	21.4	60.9	26.8	-69.0
O=c1cc(/N=C/c2coc3c(ccc4ccccc43)c2=O)[nH]c(=S)[nH]1	86.5*	-1.1	0.1	?	16.4	2.4
Cc1cccc(NS(=O)(=O)c2ccc3oc(=O)ccc3c2)c1C	1.5	-15.5	30.0	-2.1	21.9	30.2
CCn1cc(C(=O)OCC(=O)c2cc(C)n(-c3cccc(C(F)(F)F)c3)c2C)c(=O)c2ccc(C)nc21	58.7*	-14.2	/	-0.3	/	/
SMILES	SKKanGAS inh	PfHsp90 yeast 2	tim23-1 inh	Calb FLC	tim10-1 inh	TIM10 inh
COc1ccccc1CN1CC(C(=O)NCc2ncccc2C)CCC1=O (stereo unspecified)	51.2*	21.2	2.4	-2.4	-19.7	-3.2
Cc1cc2c(cc1S(=O)(=O)Nc1cccc(C)c1C)n(C)c(=O)c(=O)n2C	-6.7	8.0	6.5	-5.1	-12.0	-3.6
COc1ccc(C(=O)N2CCCC(Nc3ccc(C)c(C)c3)C2)cc1F (stereo unspecified)	51.5*	9.4	30.8	6.7	11.7	7.7
CCCCCc1nnc(NC(=O)c2ccc(N3CCCC3=O)cc2)s1	3.6	-6.5	1.8	-11.1	-4.4	-0.5
C/C(=N\NC(=O)C(c1ccccc1)c1ccccc1)c1ccccn1	69.5*	2.0	3.9	4.7	21.8	12.9
CCOc1cc(/C=N/Nc2cccc(C(=O)O)c2)ccc1OC(=O)c1ccccc1	50.1*	-0.5	18.9	?	29.3	20.2
O=C1CC(NS(=O)(=O)c2ccc(F)cc2)CN1c1ccc2c(c1)OCCO2 (stereo unspecified)	-9.9	/	-3.8	3.2	-5.9	1.3
Cc1ccc2ccccc2[n+]1CCCS(=O)(=O)[O-]	-1.1	11.7	7.3	5.4	1.0	-10.4
Cn1c(SCC(=O)N2CCc3ccccc3C2)nnc1-c1ccncc1	-6.9	6.1	0.3	56.9*	7.0	-0.6
Cc1cccc(NC(=O)C(CC(C)C)NC(=O)C2CCC(C)CC2)n1 (stereo unspecified)	-5.5	-19.8	4.1	-5.1	13.8	18.1
O=C(CN1CCCCC1)Nc1nnc(-c2ccccc2)s1	3.6	/	3.6	1.2	12.4	-13.4
COc1ccc(/C=C/c2nc3cc(-c4ccccc4)ccc3o2)cc1O	88.1*	-18.2	32.9	10.3	6.0	23.2
O=C(C1CC(=O)N(c2ccc(Cl)cc2)C1)N1CCOCC1 (stereo unspecified)	0.5	-15.0	10.6	0.6	11.0	-7.8
O=C(NNC(=O)c1ccncc1)Nc1cc(Cl)ccc1Cl	/	-4.6	/	/	/	/
COc1ccc(-n2nc(C(=O)NCC(=O)NCc3ccc(F)cc3)c3ccccc3c2=O)cc1	-0.5	-4.6	27.2	5.0	10.4	-0.7
O=C(Nc1nc2ccc(S(=O)(=O)N3CCCCC3)cc2s1)c1ccncc1	11.8	2.0	28.1	103.1*	28.9	22.7
Cc1cc(Cl)ccc1OC(C)C(=O)Nc1ccc(S(=O)(=O)Nc2cnc3ccccc3n2)cc1 (stereo unspecified)	66.6*	/	0.4	16.0	32.6	9.7
COc1ccc(C2=NOC(CNC(N)=S)C2)cc1 (stereo unspecified)	51.2*	-1.4	-2.7	?	11.1	0.0
CCN(C(=O)CSc1nccc(=O)[nH]1)c1cccc2ccccc12	/	11.6	8.2	/	0.2	8.1
Cc1ccc(NC(=O)c2cc(-c3ccc(C)c(C)c3O)n[nH]2)cc1C	-0.8	-15.6	-16.6	1.5	-34.2	-19.0
N#C/C(=C(/O)c1ccc2c(c1)OCO2)c1nc2cc(C(F)(F)F)ccc2s1	51.6*	-6.6	-0.5	20.4	-1.0	13.6
O=C(NCc1ccccc1Cl)C1CCC(=O)N(CC2CCCCC2)C1 (stereo unspecified)	-0.2	-13.0	2.1	-8.3	-5.3	14.4
O=C(N/N=C/c1ccc2c(c1)OCO2)C(=O)Nc1cccc(Cl)c1	-0.3	4.7	-15.0	-0.9	-16.9	-5.2
